# Assay outcomes as filed in PubChem BioAssay.
# This is a sample that favours compounds with a hit; in the whole collection about 2.6% have one here.
# Cruzain inh Det – blocks cruzain activity in presence of Triton detergent; purified cruzain, Z-FR-AMC fluorescence, 0.01% Triton; hit rate 0.43% among 200,000; Potency, µM, for the others: max response, negative = inhibition, hits mostly inhibitors;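 further: plate controls were neutral wells for no effect and buffer without enzyme for full effect; nearly all actives have a fitted effect of over 40% in size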
# Target sequence (P25779 123-467 limits assumed): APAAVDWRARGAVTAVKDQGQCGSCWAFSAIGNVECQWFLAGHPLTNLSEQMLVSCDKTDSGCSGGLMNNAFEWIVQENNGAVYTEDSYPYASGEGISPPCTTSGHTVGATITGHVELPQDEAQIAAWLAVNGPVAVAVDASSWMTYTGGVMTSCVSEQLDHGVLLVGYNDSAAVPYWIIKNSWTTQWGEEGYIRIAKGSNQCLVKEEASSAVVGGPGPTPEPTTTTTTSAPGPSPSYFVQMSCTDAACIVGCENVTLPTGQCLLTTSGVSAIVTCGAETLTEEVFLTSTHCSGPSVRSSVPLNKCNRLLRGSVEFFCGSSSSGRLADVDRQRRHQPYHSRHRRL
#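 In this qHTS format, compounds are incubated with 1.5 nM cruzain for 15 min at room temperature before 2 uM Z-FR-AMC is added. Release of AMC is followed at 360/450 nm, and progress is taken as the 60 s fluorescence difference.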
# Cruzain noTriton – cruzain (T. cruzi) inhibition without detergent. purified cruzain, Z-FR-AMC fluorescence, no detergent. Potency, µM, inactives show max response, negative = inhibition, usual class: inhibitors. hit rate 2.3% among 200,000. AID 1476;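 further: plate controls were enzyme without inhibitor for no effect and buffer without enzyme for full effect; nearly all actives have a fitted effect of over 40% in size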
#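 Purified cruzain at 1.5 nM, pre-incubated 15 min with compound at room temperature in 100 mM sodium acetate pH 5.5, 5 mM DTT, 0.00005% Triton X-100. Reaction started with 2 uM Z-FR-AMC; AMC fluorescence increase over 60 s gives rate.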
# Starred values were filed as active, the others as inactive; ? = inconclusive. The call rests on the fitted dose curve; in most records, active means well fitted curve in the direction sought with a large enough effect; inconclusive means small, poorly fitted or top-dose-only effect, or another doubt; inactive means no such curve, though single readings can be large; an effect the other way counts as inactive or inconclusive. Potency means the concentration at half of the fitted maximal effect.
SMILES,Cruzain inh Det,Cruzain noTriton
O=C(Cn1c(=O)n(CCc2ccccc2)c(=O)c2c3c(sc21)CCCC3)Nc1ccc(F)c(F)c1,-1%,-1%
COc1ccc(C(=O)OC(C(=O)c2ccccc2)c2ccccc2)cc1 (stereo not drawn),-1%,-9%
N#C/C(=C\c1ccc(Br)cc1)c1nc(-c2cc3cc(Br)ccc3oc2=O)cs1,-1%,4%
CCc1ccc(NC(=O)C2CCC(CNS(=O)(=O)c3cccs3)CC2)cc1 (stereo not drawn),-2%,?
CN(C)S(=O)(=O)c1cccc(C(=O)N2CCc3ccccc32)c1,0%,-7%
Cc1nc(CNS(=O)(=O)c2ccc3ccccc3c2)cs1,2%,-3%
Cc1nn2c(C)c(C(=O)NCc3ccc(OC(C)C)cc3)cnc2c1-c1ccc(F)cc1,-2%,-16%
CCC(C)NC(=O)CCC(=O)N1Cc2ccccc2Oc2ncccc21 (stereo not drawn),1%,9%
O=C(Cn1nc(Cc2cccnc2)c2ccccc2c1=O)Nc1cccc(C(F)(F)F)c1,-6%,7%
COc1ccc(NC(=O)Cn2c(=O)n(Cc3nc(-c4ccccc4)no3)c(=O)c3cc4c(cc32)OCO4)cc1Cl,-6%,?
CCOc1ccccc1OCC(=O)Nc1ccc(N2CCCCC2)cc1,2%,-5%
CC(=O)c1cccc(S(=O)(=O)N2CCN(c3nc4cc(C)cc(C)c4cc3C#N)CC2)c1,-1%,16µM*
COc1ccc(-c2noc(-c3ccc(N4CCC(C)CC4)c([N+](=O)[O-])c3)n2)cc1OC,-7%,20µM*
CC(=O)c1ccc(NS(=O)(=O)c2ccc3[nH]c4c(c3c2)CCCCCC4)cc1,-12%,?
CCCCN(C)CCNC(=O)c1cc2c(=O)n(C)c3ccccc3c2n1C,-5%,-4%
CN(C)S(=O)(=O)c1cc(NC(=O)CSc2nn(-c3ccc(Cl)cc3)c(=S)s2)ccc1Cl,-4%,25µM*
CCCCCCc1cc2cc(S(=O)(=O)c3ccc(F)c(Cl)c3)c(=O)oc2cc1O,-11%,20µM*
O=C(Nc1ccc(-c2nc3ccccc3s2)c(OC(=O)c2ccccc2)c1)c1ccccc1,-6%,25µM*
O=C(/C=C\NCC(=O)c1ccccc1)c1ccc2ccccc2c1,-26%,32µM*
CN(C)c1ccc(CNC(=O)CCCN2C(=O)CCn3nc(-c4cccn4C)cc32)cc1,0%,13%
COc1ncc2nc(-c3cc(F)cc(F)c3)c(=O)n(C)c2n1,-1%,-9%
COCCn1c(=O)cnc2cnc(Nc3ccccc3)nc21,-7%,-9%
CCC(=O)NCC(=O)OCC(=O)c1ccccc1,-2%,3%
CN(C)Cc1ccccc1-c1nc(N2CCOCC2)c2ccccc2n1,-1%,-3%
COCCn1c(=NC(=O)CN2C(=O)CCC2=O)sc2cc(S(N)(=O)=O)ccc21,-6%,5%
SMILES,Cruzain inh Det,Cruzain noTriton
O=C(c1ccc2nc(-c3ccco3)c(-c3ccco3)nc2c1)N1CCN(c2ncccn2)CC1,25µM*,?
COCCn1c(=NC(=O)c2sc3ccccc3c2Cl)sc2cc(S(N)(=O)=O)ccc21,-15%,6%
CN(C)C=O,6%,7%
Cc1ccc(-n2ncc(C(=O)NCc3ccccc3C)c2-n2cccc2)cc1,-10%,10%
CN1/C(=C\C(=S)NC(=O)c2cccc(Br)c2)C(C)(C)c2ccccc21,3.5µM*,?
CC1CCN(c2oc(Cc3cccc4ccccc34)nc2C#N)CC1,2%,-3%
CCOc1ccccc1Nc1nnc(SC(C)C(=O)Nc2nc(-c3ccccc3)cs2)s1 (stereo not drawn),-5%,7.9µM*
CCOC(=O)c1c(NC(=O)C2=C(C)NC(=S)NC2c2ccc(C)cc2)sc(C)c1C (stereo not drawn),-8%,20µM*
O=S(=O)(NCc1ccccc1Cl)c1ccc(-c2cnc(C3CC3)o2)cc1,-3%,0%
N=c1n(CCO)c2ccccc2n1Cc1ccccc1F,-2%,-9%
COc1ccc(C(=O)N/N=C/c2ccc(OC)c(CN3CCCc4ccccc43)c2)cc1,-7%,16µM*
CCOC(=O)c1c(NC(=O)C(=O)N/N=C/c2ccccc2OC)sc2c1CCCCC2,-10%,10µM*
COc1ccc(C2CC(c3ccccc3)=NN2c2ccc(N)cc2)cc1 (stereo not drawn),-10%,20µM*
Cc1cccc(N2CCN(S(=O)(=O)c3nnc(NC(=O)c4ccc(Cl)cc4)s3)CC2)c1,-1%,-4%
COc1ccc(S(=O)(=O)NCCc2nnc3ccc(SCC(=O)Nc4cc(C)cc(C)c4)nn23)cc1,-3%,?
CCOC(=O)/C(C#N)=C/c1c[nH]c2ccccc12,-15%,1%
